ELG1 DNA repair: inhibitors of ELG1-dependent DNA repair in HEK293T cells; HEK293T ELG1-luciferase reporter, luminescence, 16 h; DNA damage induced by 5-fluorouridine; Potency, µM (top dose mostly 46.1 µM), inactives show at the highest dose activity change, negative = inhibition, most hits filed as inhibitors; 330,000 tested, 2.3% active; also: potency is read from the fitted curve at half-maximal effect; nearly all actives have a fitted effect of over 55% in size
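Overnight (16 hr) co-exposure of 2,000 cells/well to 5-fluorouridine and compound at 37 °C preceded detection. Luciferase was quantified via ONE-Glo luminescence; loss of signal denotes inhibition.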
HT1080-NT tox: kills 2HG-producing HT-1080-NT fibrosarcoma cells; HT-1080-NT fibrosarcoma viability, CellTiter-Glo ATP luminescence, 48 h; Potency, µM (doses to about 46.1 µM), for the others: at the top dose activity, negative = less viability, actives largely listed as cytotoxic; 360,000 tested, 1.6% active; AID 686970;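 also: NT is the 2HG producing partner of a matched IDH1 knockdown line; potency is read from the fitted curve at half-maximal effect; 0% = DMSO-treated cells and -100% = media-only wells without cells; nearly all actives have a fitted effect of over 55% in size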
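A 48-hour cytotoxicity screen used HT-1080-NT cells plated 2 hours before compound delivery. ATP-based CellTiter-Glo luminescence measured viability, normalized to DMSO and no-cell controls.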
DT40 TDP1 no CPT: qHTS for Inhibitors of human tyrosyl-DNA phosphodiesterase 1 (TDP1): qHTS in cells in absence of CPT | 420,000 tested, 15% active | DT40 Tdp1-/- hTDP1 cells, no CPT, ATP luminescence, 48 h | Potency, µM (doses to about 46.2 µM), for the others: at the top dose activity change, negative = growth inhibition, hits mostly inhibitors; also: potency is read from the fitted curve at half-maximal effect; nearly all actives have a fitted effect of over 55% in size
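Seeded 400 DT40-hTDP1 cells/well (vehicle DMSO, no 20 nM CPT); pinned compounds; ≥48 hr at 37 °C; CellTiter-Glo luminescence as viability measure.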
IL1B secr inh: inflammasome signaling inhibition, IL-1 beta readout; THP-1 LPS/ATP IL-1B secretion, AlphaLISA, 16 h; hits give low values; activity change, % at 57.5 µM; 360,000 tested, 4.7% active; AID 743279; in the data active = activity change below about -50%; inconclusive = mostly about -30% to -49%
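Secreted IL-1B measured by AlphaLISA bead assay after 16 h compound exposure of THP-1 cells; compounds (final up to 57.5 uM) added 1 h before LPS (250 ng/mL) and ATP (1.25 mM) stimulation; lower signal means less secretion.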
HT1080 IDH1KD tx: kills HT-1080 cells with IDH1 knockdown; HT-1080 IDH1 knockdown viability, ATP luminescence, 48 h; Potency, µM (top dose mostly 46.1 µM), for the others: at the highest dose activity, negative = toxicity, actives largely listed as cytotoxic; 360,000 tested, 2% active; AID 686971;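 also: potency is read from the fitted curve at half-maximal effect; 0% = DMSO wells and -100% = cell-free medium wells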
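In this qHTS, HT-1080 cells depleted of IDH1 are exposed for 48 h at 37 °C to compound titrations. Toxicity is scored from CellTiter-Glo luminescence, with DMSO as full viability and medium alone as none.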
TDP1 cell CPT: growth inhibition of DT40 Tdp1-/-;hTDP1 cells with camptothecin (screen for TDP1 inhibitors) | chicken DT40 Tdp1-/-;hTDP1 cells + 20 nM CPT, ATP luminescence, 48 h | Potency, µM (titrated, usually from 46.2 µM), inactives show at the highest dose activity change, negative = growth inhibition, actives largely listed as inhibitors | 420,000 tested, 12% active | AID 686979; also: potency is read from the fitted curve at half-maximal effect; nearly all actives have a fitted effect of over 55% in size
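Chicken DT40 Tdp1-/- cells stably complemented with human TDP1 were seeded at 400 cells/well in medium containing 20 nM camptothecin, exposed to pin-transferred compounds, and grown at 37 °C for at least 48 hr. Viability was read as ATP luminescence.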
Numbers without * were called inactive; u = inconclusive; x = no result shown; ! = not active in a repeat. Most compounds without a hit are left out; they make up all but 19% or so of the library. Unless noted, calls follow the shape of the dose curve; as a rule, active = well fitted curve in the direction sought with a large enough effect; inconclusive = small, poorly fitted or top-dose-only effect, or another doubt; inactive = no such curve, though single readings can be large; an effect the other way counts as inactive or inconclusive. Unless noted, % is scaled to controls: 0 for no effect and ±100 for the full control effect.

SMILES	ELG1 DNA repair	HT1080-NT tox	DT40 TDP1 no CPT	IL1B secr inh	HT1080 IDH1KD tx	TDP1 cell CPT
COc1cc(/C=N/NC(=S)NCCN2CCOCC2)cc(OC)c1O	18%	15%	4%	39	-1%	27%
CCCCOC(=O)C1=C(C)NC(=O)NC1c1cc2c(cc1Br)OCO2 (centres undefined)	0%	-18%	23µM*	u	-7%	23µM*
COc1cc(-c2ccc3oc(-c4cccc(C)c4)c(C#CC4(O)CCCCC4)c3c2)cc(OC)c1OC	-28%	-10%	16µM*	-63*	-22%	16µM*
Cc1cccc(CSCCNC(=S)Nc2ccccc2)c1	u	-10%	18µM*	u	-11%	u
COC(=O)c1ccc(Nc2cc(C)nc3ccccc23)cc1	u	18µM*	18µM*	-97*	21µM*	u
COc1ccc(N2CCN(C(=O)CCc3nnc4ccc(N5CCC(C)CC5)nn34)CC2)cc1	-9%	-1%	18µM*	-12	-1%	18µM*
COc1ccc(CCNC(=O)c2cc(Sc3cccc(Cl)c3)nc3ccccc23)cc1OC	x	x	7.3µM*	x	x	8.2µM*
CN1OC[C@@H]2CN(C(=O)Cc3ccccc3)[C@H](c3ccccc3Br)C[C@@H]21	x	1%	-27%	15	0%	-6%
Cc1ccc(Cl)cc1NC(=S)N1CCC(c2ccccc2)C1 (centres undefined)	5%	-9%	u	-27	-8%	4%
COc1ccc(-c2coc3c(C(=O)NCC(C)C)cccc23)c(C)c1	x	u	u	-22	u	u
O=C(NCc1ccccc1)C1C(c2ccccc2)=Nc2ccccc2N1C(=O)c1ccncc1 (centres undefined)	x	-17%	-14%	-14	-5%	-9%
C/C(=C\c1cccc(Br)c1)C(=O)c1c(C)cc(C)[nH]c1=O	u	-5%	-17%	-71*	-6%	-27%
CCOC(=O)c1cccc(-n2nnc3c(sc4nc(C)c(Br)c(C)c43)c2=O)c1	x	x	-5%	x	x	-7%
COc1cccc(/C=N/Nc2nn3cnnc3c3ccccc23)c1O	-5%	-11%	1.2µM*	54	u	2.6µM*
COc1ccc(CCNC(=O)CCCn2c(=O)c3ccccc3n(Cc3ccccc3C#N)c2=O)cc1OC	x	x	-18%	x	x	2%
CCCCc1oc2ccc(NS(C)(=O)=O)cc2c1C(=O)c1ccc(OCCCN(CCCC)CCCC)cc1	x	x	6µM*	x	x	4.7µM*
O=C(Nc1ccc(Br)cc1)c1ccc(Br)c(S(=O)(=O)N2CCCCC2)c1	x	x	18µM*	x	x	u
COC(=O)[C@@]12CCCCN1[C@H](c1ccc(-c3ccc(F)cc3)cc1)[C@@H]1C(=O)N(C)C(=O)[C@@H]12	-29%	-28%	13µM*	4	-9%	21µM*
CCOC(=O)c1[nH]c2ccccc2c1NC(=O)c1ccccc1OCC	x	x	0.73µM*	x	x	0.65µM*
Cc1ccccc1OCCC(=O)N1CCN(S(=O)(=O)c2ccc(F)cc2)CC1	4%	-7%	u	12	-16%	-28%
CCCN(CC1CC1)C(=S)NC(=O)c1cc(Br)ccc1Cl	-20%	-9%	16µM*	31	-20%	u
CC1CCN(S(=O)(=O)c2ccc(NC(=O)Cc3ccc(S(=O)(=O)N4CCOCC4)s3)cc2)CC1	-30%	-26%	23µM*	17	-16%	18µM*
Cc1nnc(SCC(=O)Nc2ccc(Br)cc2)[nH]c1=O	x	x	-14%	x	x	-19%
O=C1NC[C@H](CCCCN2CCN(CCc3ccccc3)C(=O)C2=O)N(CCC2CCCCC2)C1=O	x	23%	-26%	-9	13%	2%
Cc1c(NS(=O)(=O)c2ccccc2)cc(C(C)C)c(O)c1S(=O)(=O)c1ccc(Cl)cc1	x	x	6%	x	x	u
SMILES	ELG1 DNA repair	HT1080-NT tox	DT40 TDP1 no CPT	IL1B secr inh	HT1080 IDH1KD tx	TDP1 cell CPT
Cc1ccc2c(Sc3ccccc3)c(C(=O)NCc3ccccc3F)[nH]c2c1	x	x	u	x	x	9.2µM*
CCN(C(=O)COC(=O)c1ccc(C=O)cc1)c1c(N)n(Cc2ccccc2)c(=O)[nH]c1=O	-1%	0%	1%	58	13%	10%
CCOC(=O)C1=C(CCc2ccccc2)NC(=O)NC1c1ccc(Br)cc1 (centres undefined)	-22%	-18%	u	-20	-19%	u
Cc1ccccc1NC(=S)NCCSc1ccc(Cl)cc1	-18%	-1%	18µM*	-82*	-1%	u
C[C@@H]1CN([C@H](C)CO)C(=O)c2cc(Br)cnc2O[C@@H]1CN(C)C(=O)C1CCOCC1	x	1%	-1%	24	-7%	-17%
CC(=O)c1c(O)c(C)c(O)c2c1OC1=CC(=O)C(C(C)=O)C(=O)[C@@]12C (some centres undefined)	-8%	-2%	u	3	-6%	18µM*!
COc1ccccc1NC(=O)Nc1nc(CC(=O)Nc2ccc(F)cc2)cs1	u	11%	16µM*	-16	6%	u
CN1CCC(=NOc2ccc([N+](=O)[O-])cc2)CC1	u	0%	-30%	-23	-4%	-9%
COc1cc(CNCCCN2CCOCC2)cc(Br)c1OCc1ccc(Cl)cc1	u	-28%	3.7µM*	0	u	3.7µM*
Cc1cc(C)cc(NC(=O)Cc2csc(COc3cccc(C)c3)n2)c1	x	x	-20%	x	x	-20%
NCCC(=O)[N-][C@@H](Cc1cnc[nH]1)C(=O)O.[Zn]	x	x	3%	x	x	-1%
CCOC(=O)C1=C(CSCC(=O)OC)NC(=O)NC1c1cc(C)ccc1C (centres undefined)	8%	4%	-14%	-15	-3%	-12%
